Screening results from PubChem BioAssay.
This is a sample that favours compounds with a hit; in the whole collection about 4.3% have one here.
NadD inh: blocks S. aureus nicotinate mononucleotide adenylyltransferase. purified NadD enzyme, colorimetric absorbance read-out. inhibition, % at 20 µM. actives 0.78% (n = 360,000). AID 602399; in the data active means inhibition above about 26%
rCAG RNA binder: molecules binding r(CAG) RNA repeats; AID 651821; r(CAG) RNA repeat, TO-PRO-1 dye displacement fluorescence; inhibition, % at 3 µM; actives 1.3% (n = 370,000);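 active means inhibition above the plate cutoff, the mean of all test compounds on that plate plus 3 SD, cut at about 35% in these data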;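 further: 0% = DMSO alone and 100% = 100 µM mitoxantrone as full dye displacement; higher means more dye released from RNA so lower well fluorescence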
NR3A LBD binder: modulators (binders) of human NR3A ligand-binding domain. NR3A LBD differential scanning fluorimetry, Tm shift; 0% = protein alone, 100% = glycine-bound protein. Tm shift relative to glycine control, % at 25 µM. actives 2.5% (n = 340,000). AID 1259313;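 active means melting temperature shift of at least 10% of the positive control shift, at one fixed dose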
FAS-TE inh: inhibitors of human fatty acid synthase thioesterase domain; inhibition, % at 15 µM; AID 602261; recombinant FAS-TE, OMFH fluorogenic substrate, fluorescence endpoint; P49327; actives 0.67% (n = 360,000);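 active means compounds whose normalised, plate-corrected inhibition of enzyme fluorescence in the single-dose primary screen is 50% or more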;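 further: 0% = DMSO with enzyme and 100% = substrate without enzyme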
Starred values were filed as active, the others as inactive; / = not tested or not shown.

SMILES	NadD inh	rCAG RNA binder	NR3A LBD binder	FAS-TE inh
Cc1ccc(-c2csc(Nc3ccccn3)n2)cc1	2	7	-3	18
COc1ccc(C(=O)Nc2ccc(NC(=O)c3cnccn3)cn2)cc1	1	0	14*	-6
O=C(CSc1nc2ccccc2nc1N1CCCCC1)N1CCN(S(=O)(=O)c2ccccc2)CC1	/	9	/	/
CC(=O)OCC(=O)NCC1CCN(C(=O)C(=O)c2cc3ccccc3o2)CC1	/	0	/	/
Cc1nn(-c2ccc(F)cc2)c2nc(N)c(C#N)c(-c3ccc(O)c(O)c3)c12	5	32	0	14
CCOc1ccc(S(=O)(=O)NCCC(=O)NCCOc2ccccc2)cc1	2	-1	65*	5
C[C@H](O)[C@@H]1CN2CCc3ccc(-c4ccc5c(c4)OCO5)cc3[C@@H]2C[C@@H]1N(C)CC1CCCCC1	/	2	/	/
CC(=O)Nc1ccc(NC(=O)C(NS(=O)(=O)c2cccc3nsnc23)C(C)C)cc1 (stereo unspecified)	-13	1	10*	-8
Cc1ccc(OCC(=O)NNC(=O)Nc2ccc(Cl)cc2)c(Br)c1	-8	3	-2	-5
Cc1cc(NC(=O)CCNS(=O)(=O)c2cc(Br)cnc2N)ccc1Br	5	11	21*	48
COc1ccc(OC)c(C2CC(=O)N3CN(c4cccc(Cl)c4C)CSC3=C2C#N)c1 (stereo unspecified)	32*	21	-26	12
CC(C)C[C@H]1CNC(=S)N1C[C@H]1CCCN1C[C@H](Cc1ccc(O)cc1)N1C[C@H](Cc2ccc(O)cc2)N(CCc2ccccc2)C1=S	22	17	/	-72
Cc1ccccc1C(=O)Nc1ccc(S(=O)(=O)Nc2onc(C)c2C)cc1	-1	5	-2	-13
Cc1c(C(=S)Nc2ccccc2)cnn1-c1ccccc1	-4	0	15*	3
COc1ccc(Nc2nc(-c3ccc4c(c3)NC(=O)CO4)cs2)cc1	17	23	15*	6
O=C(CCCN1C(=O)/C(=C\c2cccs2)SC1=S)Nc1ccc(O)cc1	-1	9	2	4
Nc1ccc(C(=O)N/N=C/c2cn(Cc3ccc(F)cc3)c3ccccc23)cc1	2	15	16*	2
COc1ccc(Cl)cc1Nc1nc(N)c2ccccc2n1	-4	23	16*	21
O=S(=O)(c1ccc(F)cc1)n1c(CN2CCOCC2)nc2ccccc21	/	4	/	/
CC(NC(=O)c1ccccc1NS(C)(=O)=O)c1ccccc1 (stereo unspecified)	-2	1	20*	-7
CC(C)(C)N1Cc2nnn(Cc3ccccc3)c2-c2cc(N3CCCCC3)ccc2S1(=O)=O	/	2	/	/
O=C(COC(=O)CCC1CCCC1)Nc1nc2c(F)c(F)c(F)cc2s1	3	7	22*	15
Oc1ccc(-c2csc(-c3cccnc3)n2)cc1O	1	4	-9	-5
C[N+](C)(C)c1ccc(/C=N/Nc2nc(Cl)c(C#N)c(Cl)c2Cl)cc1	5	9	0	18
CC1(c2nnnn2C2CCCCC2)CCCC(=O)N1CCc1ccc(O)cc1 (stereo unspecified)	/	6	/	/
SMILES	NadD inh	rCAG RNA binder	NR3A LBD binder	FAS-TE inh
CCOc1ccc2nc(SCC(=O)Nc3ccc(S(=O)(=O)N4CCCC4)cc3)c(C)cc2c1	17	6	-1	18
Cc1ccc(NC(=O)c2cc(-c3ccccc3)n[nH]2)cc1	-5	4	10*	-2
CSc1ccc(NC(=O)Nc2ccc(C(=O)NCC(=O)O)cc2)cc1	-3	10	15*	-2
Cc1ccc(S(=O)(=O)Nc2ccccc2N(C)S(=O)(=O)c2ccc(C)cc2)cc1	-3	6	13*	27
O=C(CC1CCCC1)Nc1cccc(Br)c1	-6	1	-9	7
CCOc1ccccc1C(=O)Nc1ccc(NC(=O)c2ccccc2)cc1	5	-2	17*	4
N#Cc1c(-c2ccc(F)cc2)cc(-c2ccccc2)nc1SCC(=O)NCC(=O)O	5	23	-3	-10
COc1ccc(NC(=O)NNC(=O)COc2ccc3cc(Br)ccc3c2)cc1OC	0	7	-1	-4
O=C(CN1CCN(C(=O)CCC(=O)N2CCC(c3ccccc3)=N2)CC1)Nc1cccc(F)c1	-1	-1	/	-1
O=C(NCc1ccc(F)c(F)c1)C1CCC(CNS(=O)(=O)c2cccc3cccnc23)CC1 (stereo unspecified)	/	4	/	/
COc1cccc(NC(=O)CSc2nnc(-c3ccco3)c(-c3ccco3)n2)c1	6	61*	-10	0
Nn1c(SCC(=O)Nc2ccc(Br)cn2)nnc1-c1n[nH]c2c1CCC2	/	4	/	/
CCc1ccccc1NC(=O)C1CCC(=O)N(c2ccc(OC)cc2)C1c1ccc(OC)cc1 (stereo unspecified)	/	0	/	/
CCNC(=S)NNC(=O)c1cnccn1	/	1	/	/
Clc1cccc(-c2nc3nc4ccccc4nc3n2Cc2ccccc2)c1	-10	0	12*	19
Cc1cc(N2CCN(CC(C)(C)O)C[C@H]2C)ccc1N1CCN(CC(C)(C)O)[C@@H](C)C1	/	2	/	/
CC(C)CCNC(=S)Nc1ccccc1F	-17	-4	14*	-3
COc1cccc([C@@H]2NC(=O)C/C=C/[C@H](C)[C@H](c3cccc(OC)c3)NC(=O)C/C=C/[C@@H]2C)c1	/	6	/	/
O=[N+]([O-])c1cc(Br)c(O)c(C=Nc2ccc(N3CCOCC3)cc2)c1	8	24	-4	-2
C[C@@H](C(=O)NC1CCN(Cc2ccccc2)CC1)N1C(=O)N2CCc3c([nH]c4ccccc34)[C@@]2(C)C1=O	-1	-1	0	3
O=C(CCn1c2c(c3ccccc31)CCCC2)NNC(=O)c1ccc(Cl)c([N+](=O)[O-])c1	15	30	20*	26
Cc1cc(C)c(OCC(=O)OCCNC(=O)c2cccnc2)c(C)c1	0	-4	2	-7
CCCc1ccc(OCC(=O)Nc2cc(S(=O)(=O)CC)ccc2O)cc1	-7	35*	-6	-18
OC(CN1CCN(c2ccccn2)CC1)Cn1c2ccc(Cl)cc2c2cc(Cl)ccc21 (stereo unspecified)	27	5	19*	20
O=C1S/C(=C\c2ccccn2)C(=O)N1Cc1ccccc1F	2	1	13*	-6
SMILES	NadD inh	rCAG RNA binder	NR3A LBD binder	FAS-TE inh
CCCCOP(=O)(c1ccc(N(C)C)cc1)C(Nc1ccccc1)c1ccccc1 (stereo unspecified)	1	-6	13*	19
O=C(CNC1CCCCC1)Nc1cccc([N+](=O)[O-])c1	-3	3	0	12
COc1cccc(/C=N/NC(=O)CCCC(=O)Nc2ccc(Br)cc2)c1	-1	-1	20*	-4
COc1ccc(CC(=O)Nc2c3c(nn2C(C)(C)C)CS(=O)(=O)C3)cc1	0	-1	14*	-7
CC(=O)N1CCOc2ccc(S(=O)(=O)N3CCC(C(=O)Nc4cc(C)cc(C)c4)CC3)cc21	-1	2	-3	10
O=C(O)c1ccccc1C(=O)Nc1ccc(S(=O)(=O)Nc2ccc(F)cc2)cc1	-9	2	10*	-6
CN(C)c1ccc(/C=C/C=C2/SC(=S)N(c3ccccc3)C2=O)cc1	43*	17	1	29
O=C(COC(=O)/C=C/c1cc(Br)ccc1F)Nc1ccc2[nH]c(=O)[nH]c2c1	5	14	10*	-11
COc1ccc(-c2cc(=O)oc3c(C)c(OCC(=O)N(C)C)ccc23)cc1	10	-6	-3	3
